Data taken from the supplement of paper PMC9694430.

Legend:
Assay in all cases: thermal shift delta Tm vs DMSO control; higher = stronger stabilization (binding)
Settings in all cases: 12.5 µM; protein concentration 2 µM
LOC_OS01G57100-cb003 = system: LOC_OS01G57100-cb003
Summary of the method: (§1)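 The melting temperature shift given here is a triplicate mean, measured against protein that received only DMSO. Melting temperatures came from Boltzmann fits of differential scanning fluorimetry data on E. coli-expressed, purified rice kinase domain constructs. Each 19.5 μl well contained 2 μM kinase, 100 mM potassium phosphate pH 7.5, 150 mM NaCl, 10% glycerol, 5 × SYPRO Orange and compound in DMSO. Plates were scanned from 25°C to 95°C at 0.05°C/s.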

LOC_OS01G60330-cb001 = system: LOC_OS01G60330-cb001
Summary of the method: as §1

LOC_OS01G60700-cb002 = system: LOC_OS01G60700-cb002
Summary of the method: as §1

LOC_OS01G63280-cb003 = system: LOC_OS01G63280-cb003
Summary of the method: as §1

LOC_OS01G67340-cb003 = system: LOC_OS01G67340-cb003
Summary of the method: as §1

LOC_OS01G70970-cb002 = system: LOC_OS01G70970-cb002
Summary of the method: as §1

LOC_OS02G07810-cb001 = system: LOC_OS02G07810-cb001
Summary of the method: as §1

LOC_OS02G08530-cb003 = system: LOC_OS02G08530-cb003
Summary of the method: as §1

LOC_OS02G14120-cb001 = system: LOC_OS02G14120-cb001
Summary of the method: as §1

LOC_OS02G17970-cb001 = system: LOC_OS02G17970-cb001
Summary of the method: as §1

LOC_OS02G45750-cb003 = system: LOC_OS02G45750-cb003
Summary of the method: as §1

LOC_OS02G54510-cb004 = system: LOC_OS02G54510-cb004
Summary of the method: as §1

LOC_OS03G04050-cb001 = system: LOC_OS03G04050-cb001
Summary of the method: as §1

LOC_OS03G12390-cb001 = system: LOC_OS03G12390-cb001
Summary of the method: as §1

LOC_OS03G27990-cb004 = system: LOC_OS03G27990-cb004
Summary of the method: as §1

LOC_OS03G50450-cb001 = system: LOC_OS03G50450-cb001
Summary of the method: as §1

LOC_OS03G50810-cb003 = system: LOC_OS03G50810-cb003
Summary of the method: as §1

LOC_OS04G35114-cb001 = system: LOC_OS04G35114-cb001
Summary of the method: as §1

LOC_OS04G38480-cb003 = system: T1, LOC_OS04G38480-cb003
T1 sequence (whole entry): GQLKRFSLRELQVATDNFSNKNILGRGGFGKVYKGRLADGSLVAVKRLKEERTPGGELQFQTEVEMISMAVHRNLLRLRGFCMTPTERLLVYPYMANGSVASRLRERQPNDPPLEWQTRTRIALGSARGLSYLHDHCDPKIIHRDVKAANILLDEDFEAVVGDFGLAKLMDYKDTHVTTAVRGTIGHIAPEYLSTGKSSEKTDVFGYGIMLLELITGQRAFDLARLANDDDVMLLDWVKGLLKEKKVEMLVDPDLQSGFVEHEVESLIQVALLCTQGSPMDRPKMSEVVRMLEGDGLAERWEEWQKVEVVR
Summary of the method: as §1

LOC_OS04G41100-cb001 = system: T2, LOC_OS04G41100-cb001
T2 sequence (whole entry): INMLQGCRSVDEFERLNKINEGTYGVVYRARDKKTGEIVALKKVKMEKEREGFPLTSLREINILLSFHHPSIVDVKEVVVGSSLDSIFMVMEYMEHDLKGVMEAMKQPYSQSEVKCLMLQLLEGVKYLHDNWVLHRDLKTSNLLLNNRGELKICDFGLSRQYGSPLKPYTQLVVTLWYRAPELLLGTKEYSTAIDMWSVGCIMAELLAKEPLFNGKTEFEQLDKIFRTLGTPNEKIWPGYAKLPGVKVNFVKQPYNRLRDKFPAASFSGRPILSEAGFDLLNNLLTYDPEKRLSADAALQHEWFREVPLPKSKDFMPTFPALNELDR
Summary of the method: as §1

Row | SMILES | thermal shift delta Tm (LOC_OS01G57100-cb003) [°C] | thermal shift delta Tm (LOC_OS01G60330-cb001) [°C] | thermal shift delta Tm (LOC_OS01G60700-cb002) [°C] | thermal shift delta Tm (LOC_OS01G63280-cb003) [°C] | thermal shift delta Tm (LOC_OS01G67340-cb003) [°C] | thermal shift delta Tm (LOC_OS01G70970-cb002) [°C] | thermal shift delta Tm (LOC_OS02G07810-cb001) [°C] | thermal shift delta Tm (LOC_OS02G08530-cb003) [°C] | thermal shift delta Tm (LOC_OS02G14120-cb001) [°C] | thermal shift delta Tm (LOC_OS02G17970-cb001) [°C] | thermal shift delta Tm (LOC_OS02G45750-cb003) [°C] | thermal shift delta Tm (LOC_OS02G54510-cb004) [°C] | thermal shift delta Tm (LOC_OS03G04050-cb001) [°C] | thermal shift delta Tm (LOC_OS03G12390-cb001) [°C] | thermal shift delta Tm (LOC_OS03G27990-cb004) [°C] | thermal shift delta Tm (LOC_OS03G50450-cb001) [°C] | thermal shift delta Tm (LOC_OS03G50810-cb003) [°C] | thermal shift delta Tm (LOC_OS04G35114-cb001) [°C] | thermal shift delta Tm (LOC_OS04G38480-cb003) [°C] | thermal shift delta Tm (LOC_OS04G41100-cb001) [°C]
1 | CN1CCCN(C(=O)c2cccc(-c3ccc(/C=C4/C(=O)Nc5ccc(Cl)cc54)o3)c2)CC1 | 1.45 | 3.07 | 1.97 | 1.12 | 0.39 | 1.61 | 0.97 | 3.51 | 3.94 | 1.03 | 5.04 | 0.59 | 0.65 | 3.37 | 1.12 | 0.49 | 2.85 | 4.61 | 2.24 | 1.74
2 | COc1cc(N2CCC(N)CC2)ccc1Nc1ncc(Cl)c(-c2c[nH]c3ccccc23)n1 | 5.66 | 7.59 | 2.23 | 0.87 | 0.6 | 6.87 | 1.19 | 7.02 | 9.17 | 1.36 | 2.46 | 1.23 | 0.85 | 14.1 | 5.3 | 8.66 | 6.42 | 3.73 | 4.68 | 1.54
3 | CC(C)(C)NC(=O)c1cncn1C1CCN(c2ccc(-c3nnc(C(F)(F)F)o3)cn2)CC1 | -0.21 | 0.32 | -0.26 | -0.16 | 0.05 | 0.37 | -1.16 | 0.52 | 0.95 | -0.2 | 0.9 | 0.27 | 0.48 | -0.08 | 0.32 | 0.7 | 0.36 | -0.3 | 1.43 | 0.3
4 | C[C@@]1(C(=O)Nc2ccc(F)nc2)CCCN1c1nc(Nc2cc(C3CC3)n[nH]2)c2cccn2n1 | 0.92 | -2.64 | 0.85 | 0.6 | -0.49 | 1.02 | 1.05 | 0.71 | 8.77 | 0.26 | -1.4 | 2.49 | 0.25 | 0.55 | 0.21 | -0.6 | 1.17 | 2.02 | 1.6 | 0.62
